The target in test [1] is Albumin (Bos taurus) (UniProt P02769). Description: bovine serum albumin binders on microarray, profiling panel, artefact control for SMM control protein annotation, biochemical, small-molecule microarray, Alexa647 label, 635/667 nm fluorescence (AID 1118).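 Also: score merges 667 nm emission intensity and signal-to-noise per printed compound spot.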 The conditions noted are these: BSA-A647 binding, fluorescence 635 nm, higher = more signal.
Test [2] can be described thus: small-molecule microarray binders of probe aXIP, primary screen, biochemical, NeuroSMM set, 635/667 nm fluorescence (AID 1119).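 Also: probe is the protein aXip251-270 applied at 1 µg/mL to compound-printed slides; binding of probe to printed compounds measured as 667 nm fluorescence plus signal to noise.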 To be noted: higher = more signal, called active from +8 up or from −8 down.
Test [3] is described as follows: small-molecule binders of probe aNOTCH3, primary screen, biochemical, small-molecule microarray, 635/667 nm fluorescence (AID 1120).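 Also: probe is a biotin-tagged antibody raised against NOTCH3 rather than NOTCH3 protein; score merges spot fluorescence near 667 nm with spot signal to noise.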 The conditions noted are these: higher = more signal.
Test [4] in a line: small-molecule binders of probe aNOTCH2, primary screen, biochemical, small-molecule microarray, 635/667 nm fluorescence (AID 1121).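 Also: score merges feature fluorescence read at 667 nm with its signal to noise.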 To be noted: higher = more signal.
Test [5] addresses Carbonic anhydrase 2 (Homo sapiens) (UniProt P00918). Description: CAII small-molecule binders, profiling panel, biochemical, small-molecule microarray, Alexa647-labelled CAII (AID 1122). To be noted: CAII-A647 binding fluorescence, higher = more signal.
Test [6] can be described thus: COS7 lysate on small-molecule microarray, probe aHis, 635 nm (AID 1123).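 Also: z-score combines 667nm fluorescence intensity with signal-to-noise per printed compound spot.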 To be noted: COS7 cell lysate, fluorescence, higher = more signal.
The nature of test [7]: compound binding in COS7 lysate, probe aLAP1, primary screen, cell lysate, small-molecule microarray (AID 1124).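 Also: lysate comes from COS7 cells expressing LAP1 and is applied at 0.3 µg/mL; score merges spot fluorescence near 667 nm with signal-to-noise over triplicate slides.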 To be noted: probe aLAP1, fluorescence, higher = more signal.
Test [8] relates to Sam68 (KHDRBS1). Description: Sam68 small-molecule binders, primary screen, biochemical, small-molecule microarray, 635 nm fluorescence (AID 1125).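 Also: score merges 667 nm channel intensity with signal to noise over triplicate slides.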 To be noted: small-molecule microarray binding, higher = more signal.
Test [9] concerns Chordin-like protein 2 (CHRDL2). Nature of the test: CHRDL2 small-molecule binders, primary screen, biochemical, small-molecule microarray, 635 nm fluorescence (AID 1126).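 Also: printed compound slides probed with Chrdl2 protein at 4 µg/mL for 1 h at 4 C; score merges 667 nm emission intensity with signal to noise over three replicate slides.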 To be noted: small-molecule microarray binding, fluorescence 635 nm; higher = more signal.
Test [10] deals with Concanavalin-A (Canavalia ensiformis) (UniProt P02866). Nature of the test: ConA small-molecule binders, primary screen, artefact control for SMM control protein annotation, biochemical, small-molecule microarray, Alexa647 label, 635 nm (AID 1127).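 Also: z combines 667 nm emission intensity with signal-to-noise across three replicate slides.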 The conditions noted are these: ConA-A647 binding fluorescence, higher = more signal.
Sequence of Concanavalin-A (Canavalia ensiformis) (P02866 whole entry, looked up): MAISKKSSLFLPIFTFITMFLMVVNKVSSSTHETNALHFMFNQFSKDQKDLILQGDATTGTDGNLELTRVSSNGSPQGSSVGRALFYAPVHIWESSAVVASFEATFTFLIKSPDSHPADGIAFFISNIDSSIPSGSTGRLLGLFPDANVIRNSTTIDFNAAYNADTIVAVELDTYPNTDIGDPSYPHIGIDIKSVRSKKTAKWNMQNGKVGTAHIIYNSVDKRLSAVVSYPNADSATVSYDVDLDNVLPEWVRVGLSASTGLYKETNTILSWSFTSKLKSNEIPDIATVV
The nature of test [11]: anti-His antibody binders, primary screen, artefact control for SMM control protein annotation, biochemical, small-molecule microarray, 635 nm fluorescence (AID 1128).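 Also: score merges feature fluorescence with signal-to-noise for each printed compound spot.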 The conditions noted are these: anti-His Alexa647 antibody binding, higher = more signal.
Test [12] deals with Human papillomavirus type 1a E7 protein (residues 1-88). Description: HPV1a E7 small-molecule binders, primary screen, biochemical, small-molecule microarray, residues 1-88, 635 nm (AID 1129). The conditions noted are these: small-molecule microarray binding, fluorescence 635 nm; higher = more signal.
In test [13] the target is Focal adhesion kinase 1 (Homo sapiens) (UniProt Q05397). Nature of the test: small-molecule microarray binders of FAK, primary screen, biochemical, 635/667 nm fluorescence, BSA, DTT (AID 1130).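 Also: composite of spot emission at 667 nm and signal to noise over triplicate slides.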 To be noted: PTK2 binding, 635 nm fluorescence, higher = more signal.
Sequence of Focal adhesion kinase 1 (Homo sapiens) (Q05397 whole entry, looked up): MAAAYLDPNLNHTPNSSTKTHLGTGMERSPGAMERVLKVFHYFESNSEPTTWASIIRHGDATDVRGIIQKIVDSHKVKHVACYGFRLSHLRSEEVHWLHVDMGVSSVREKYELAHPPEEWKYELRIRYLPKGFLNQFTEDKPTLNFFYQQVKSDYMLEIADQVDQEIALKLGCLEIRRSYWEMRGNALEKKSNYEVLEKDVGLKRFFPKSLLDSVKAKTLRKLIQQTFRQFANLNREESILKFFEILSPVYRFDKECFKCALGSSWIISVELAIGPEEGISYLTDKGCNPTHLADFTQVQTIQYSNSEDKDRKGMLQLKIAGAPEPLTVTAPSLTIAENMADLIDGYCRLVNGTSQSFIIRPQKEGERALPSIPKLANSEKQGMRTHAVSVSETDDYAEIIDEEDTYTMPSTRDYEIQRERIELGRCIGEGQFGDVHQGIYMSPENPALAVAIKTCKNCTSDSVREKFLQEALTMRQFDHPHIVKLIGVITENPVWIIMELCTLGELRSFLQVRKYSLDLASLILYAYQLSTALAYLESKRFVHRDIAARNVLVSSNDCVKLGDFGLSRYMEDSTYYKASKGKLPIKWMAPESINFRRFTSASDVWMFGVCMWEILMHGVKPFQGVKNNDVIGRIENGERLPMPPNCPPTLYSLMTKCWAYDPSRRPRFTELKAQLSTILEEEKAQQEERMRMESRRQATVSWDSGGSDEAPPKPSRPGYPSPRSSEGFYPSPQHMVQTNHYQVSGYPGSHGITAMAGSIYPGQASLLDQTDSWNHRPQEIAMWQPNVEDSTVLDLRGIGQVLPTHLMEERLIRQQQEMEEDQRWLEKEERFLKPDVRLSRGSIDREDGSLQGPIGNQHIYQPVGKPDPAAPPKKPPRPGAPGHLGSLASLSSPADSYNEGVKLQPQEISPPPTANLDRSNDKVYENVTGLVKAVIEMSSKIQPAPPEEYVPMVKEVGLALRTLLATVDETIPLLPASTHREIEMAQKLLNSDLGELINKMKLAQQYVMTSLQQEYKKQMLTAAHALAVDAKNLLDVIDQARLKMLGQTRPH
In test [14] the test system is Fibrinogen (Alexa647-labelled). Description: fibrinogen binders on compound microarrays, profiling panel, artefact control for SMM control-protein annotation, biochemical, small-molecule microarray, 635/667 nm fluorescence (AID 1131).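 Also: z-score merges 667 nm fluorescence with per-spot signal-to-noise over triplicate slides.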 To be noted: fibrinogen-A647 binding fluorescence, higher = more signal.
The target in test [15] is Follistatin (Homo sapiens) (UniProt P19883). Nature of the test: follistatin binders on small-molecule microarrays, primary screen, biochemical, small-molecule microarray, 635/667 nm fluorescence (AID 1132). To be noted: FST binding, 635 nm fluorescence, higher = more signal.
Sequence of Follistatin (Homo sapiens) (P19883 whole entry, looked up): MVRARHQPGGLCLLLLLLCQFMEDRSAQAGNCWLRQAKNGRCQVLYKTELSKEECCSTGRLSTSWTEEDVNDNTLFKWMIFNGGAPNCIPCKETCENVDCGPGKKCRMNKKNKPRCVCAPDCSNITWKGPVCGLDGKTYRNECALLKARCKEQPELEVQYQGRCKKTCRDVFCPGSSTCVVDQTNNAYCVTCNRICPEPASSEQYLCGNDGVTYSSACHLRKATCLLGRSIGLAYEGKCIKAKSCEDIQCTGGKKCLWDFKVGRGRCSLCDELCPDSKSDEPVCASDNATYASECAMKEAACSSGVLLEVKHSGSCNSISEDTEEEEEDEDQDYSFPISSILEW
Test [16] has as its target Fibroblast growth factor 2 (Homo sapiens) (UniProt P09038). Description: FGF2 binders on small-molecule microarrays, primary screen, biochemical, small-molecule microarray, 635/667 nm fluorescence (AID 1133). To be noted: small-molecule microarray binding, FGF2, fluorescence 635/667; higher = more signal.
The nature of test [17]: mitochondrial membrane potential change in A549 cells, profiling panel, cell-based, JC-1 fluorescence, basal, 24 h, 100 nL (AID 1138).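 Also: A549 lung adenocarcinoma cells under basal conditions with no added stimulus; test concentration not given here.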 To be noted: higher = more signal.
Test [18] concerns Lefty1. Nature of the test: Lefty1 binders on small-molecule microarrays, primary screen, biochemical, small-molecule microarray, 635/667 nm fluorescence (AID 1139). The conditions noted are these: small-molecule microarray binding, fluorescence 635/667; higher = more signal.
The test system of test [19] is wheat germ agglutinin (Triticum aestivum), Alexa647-labelled. Nature of the test: wheat germ agglutinin binders on compound microarrays, profiling panel, artefact control for SMM control-protein annotation, biochemical, small-molecule microarray, 635/667 nm fluorescence (AID 1140).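 Also: score merges 667 nm feature emission with signal to noise over triplicate slides.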 The conditions noted are these: WGA-A647 binding, 635 nm fluorescence, higher = more signal.

The target in test [20] is Luciferin 4-monooxygenase (Photinus pyralis) (UniProt P08659). Description: firefly luciferase enzyme inhibitors, primary screen, biochemical, luminescence, purified enzyme, 2006 set (AID 1141).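 Also: cell-free assay with purified firefly luciferase at 100 ng per well in PBS; test concentration not given here.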 To be noted: SteadyGlo luminescence, 30 min, higher = more signal, called active from +8 up or from −8 down.
Sequence of Luciferin 4-monooxygenase (Photinus pyralis) (P08659 whole entry, looked up): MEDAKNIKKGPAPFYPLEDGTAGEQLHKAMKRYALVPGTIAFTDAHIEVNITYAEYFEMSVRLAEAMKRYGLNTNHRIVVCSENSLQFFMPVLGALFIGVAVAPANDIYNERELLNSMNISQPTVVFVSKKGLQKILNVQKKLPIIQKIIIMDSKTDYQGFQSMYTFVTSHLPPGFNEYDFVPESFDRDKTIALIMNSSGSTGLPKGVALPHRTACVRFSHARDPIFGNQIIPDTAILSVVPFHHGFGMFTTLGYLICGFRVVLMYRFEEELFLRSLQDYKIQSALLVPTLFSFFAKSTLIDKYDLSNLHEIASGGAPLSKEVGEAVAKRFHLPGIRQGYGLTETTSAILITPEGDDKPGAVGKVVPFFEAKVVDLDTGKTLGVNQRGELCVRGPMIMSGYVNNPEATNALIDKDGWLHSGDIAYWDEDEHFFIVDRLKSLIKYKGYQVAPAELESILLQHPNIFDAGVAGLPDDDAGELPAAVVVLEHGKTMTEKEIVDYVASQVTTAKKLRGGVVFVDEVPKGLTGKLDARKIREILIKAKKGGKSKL

Calls of active or inactive are those of the source.

Sequence of Fibroblast growth factor 2 (Homo sapiens) (P09038 whole entry, looked up): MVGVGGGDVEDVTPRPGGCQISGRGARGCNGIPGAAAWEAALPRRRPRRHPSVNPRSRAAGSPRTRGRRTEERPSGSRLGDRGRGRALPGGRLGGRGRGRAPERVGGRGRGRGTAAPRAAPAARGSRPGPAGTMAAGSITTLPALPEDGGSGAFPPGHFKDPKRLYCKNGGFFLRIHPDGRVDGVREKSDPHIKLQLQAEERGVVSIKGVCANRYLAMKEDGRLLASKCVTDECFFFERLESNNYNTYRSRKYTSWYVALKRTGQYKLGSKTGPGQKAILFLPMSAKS
Sequence of Albumin (Bos taurus) (P02769 whole entry, looked up): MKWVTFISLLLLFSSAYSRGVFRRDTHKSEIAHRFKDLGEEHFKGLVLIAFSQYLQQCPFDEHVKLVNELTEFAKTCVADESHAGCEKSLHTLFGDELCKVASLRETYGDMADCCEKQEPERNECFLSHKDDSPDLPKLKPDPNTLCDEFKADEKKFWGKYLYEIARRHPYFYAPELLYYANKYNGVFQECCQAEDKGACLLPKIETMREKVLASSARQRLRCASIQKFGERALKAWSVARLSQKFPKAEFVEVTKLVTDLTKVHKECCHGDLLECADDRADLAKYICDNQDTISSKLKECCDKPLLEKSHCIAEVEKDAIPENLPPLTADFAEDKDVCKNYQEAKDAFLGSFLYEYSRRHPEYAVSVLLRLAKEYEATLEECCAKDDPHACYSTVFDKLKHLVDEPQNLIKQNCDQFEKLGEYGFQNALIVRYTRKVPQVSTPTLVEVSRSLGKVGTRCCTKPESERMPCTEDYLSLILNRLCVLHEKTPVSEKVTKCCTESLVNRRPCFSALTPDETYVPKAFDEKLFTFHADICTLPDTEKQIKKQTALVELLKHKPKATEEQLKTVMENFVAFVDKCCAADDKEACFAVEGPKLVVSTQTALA

As for `CC(C)N1C(=O)C[C@@](C(=O)O)(c2ccc([N+](=O)[O-])cc2)[C@H]1c1ccc(CO)cc1`, the composite z-score in test [1] was -0.795; in test [3] it was -0.0947; in test [4], -0.0586; in test [5] it was 0.754; in test [6], 1.52; in [7] it was 0.0273. The composite z-score in test [8] was 0.69; in test [9], -1.25; in test [10] it was 0.279; in test [11], 0.0886; in test [12], -0.619; in test [13], -0.0404. The composite z-score in [14] was -1.14; in test [15] it was -0.82; in [16], -0.798; in test [18] it was -1.12; in [19] it was -0.76. The composite Z-score in test [2] was 0.589 (inactive). The z-score was 0.993 in test [17] and -1.03 (inactive) in test [20].
As to `CC(C)(C)OC(=O)CC[C@@]1(C(=O)NCC(O)CO)N=C(c2ccc(OCCCO)cc2)O[C@@H]1c1ccccc1CN=[N+]=[N-]` (stereo not given in full), the composite z-score came to 0.347 in test [1]; 0.0297 in test [3]; 0.124 in test [4]; 0.836 in test [5]; 1.34 in test [6]; 0.398 in [7]. For the same molecule, the composite z-score in test [8] was determined as 0.941; in [9], 0.333; in [10], 0.922; in test [11], 1.41; in [12], 0.98; in test [13], 0.426. Besides, the composite z-score in test [14] was 0.91; in test [15] it was 0.716; in test [16] it was 0.337; in [18] it was -0.0839; in [19], 0.299. In addition, in test [2], the composite Z-score is -0.0662 (inactive). Further, the results for the z-score in test [17] and in [20] were 0.404 and -1.78 (inactive), respectively.
As to `CC#CCO[Si](C#Cc1ccccc1)(C(C)C)C(C)C`, the composite z-score is -1.33 in [1]; -0.365 in test [3]; -0.156 in [4]; -0.624 in test [5]; -0.445 in test [6]; -0.353 in test [7]. Further, the composite z-score was -1.18 in [8]; -0.913 in test [9]; -1.46 in test [10]; -1.71 in test [11]; -1.42 in test [12]; -0.357 in [13]. The composite z-score in test [14] is -0.965; in test [15], -0.711; in [16] it was 0.0353; in [18], -0.531; in test [19] it was -0.874. The composite Z-score in test [2] is -0.197 (inactive). The z-score in test [17] is -1.01; in test [20], 0.741 (inactive).
In the case of `C=CC[C@]1(C(=O)N2CCOCC2)COC(c2ccc(OCCCO)cc2)=N1`, the composite z-score in test [1] is 1.08; in test [3] it was 0.298; in test [4] it was -0.13; in [5], 0.777; in test [6] it was 3.27; in test [7], 1.6. Besides, the composite z-score was determined as 1.28 in [8]; 0.191 in test [9]; 1.16 in test [10]; 2.4 in [11]; 1.3 in test [12]; 0.555 in test [13]. The composite z-score in [14] is 0.837; in test [15], 1.33; in [16], 0.386; in [18], 0.768; in test [19], 0.959. The composite Z-score in test [2] is -0.275 (inactive). Besides, the figures for the z-score in [17] and in test [20] were -0.772 and 0.566 (inactive), respectively.
Turning to `CCCCC(CC)C(O)C1C=CC2C(=O)N(c3ccccc3)C(=O)C2N1Nc1ccccc1F` (stereo not given), the composite z-score in test [1] was 0.468; in [3] it was 0.225; in [4], -0.153; in test [5] it was 0.749; in [6], 2.75; in test [7], 0.51. In addition, the composite z-score in test [8] was 1.12; in test [9] it was -0.904; in test [10], 0.0845; in test [11], 2.22; in [12], 1.2; in test [13], 0.1. Further, the composite z-score in test [14] was -0.209; in test [15], 0.729; in [16], -0.315; in [18], 0.276; in [19], 0.357. Besides, in test [2], the composite Z-score was -0.243 (inactive). Moreover, the results for the z-score in test [17] and in [20] were -1.04 and 1.61 (inactive), respectively.
In the case of `CCCCCN1CC=CC23O[C@@H]4/C=C\CCC(C)OC(=O)C4[C@H]2C(=O)N(C(CO)C(C)C)[C@@H]3C1=O` (stereo not given in full), the composite z-score in test [1] is 0.157; in [3], -0.247; in test [4] it was -0.182; in test [5] it was 0.824; in test [6] it was 0.337; in test [7], 0.57. Further, the composite z-score in test [8] was 0.132; in test [9], -0.461; in test [10] it was 0.192; in test [11], 1.03; in test [12] it was -0.46; in [13], 1.94. Further, the composite z-score in test [14] was -1.41; in test [15], 0.032; in test [16] it was -0.318; in test [18], 0.287; in test [19], 1.41. Moreover, the composite Z-score in [2] was 0.141 (inactive). For the same molecule, the results for the z-score in test [17] and in test [20] were -0.87 and 0.551 (inactive), respectively.

(Values after PubChem BioAssay.)
